The source holds several records for some structures; these can differ, active in one and inactive in another. Active and inactive are the calls of the source. The calls were made as follows: active = hit-call score of the fitted dose curve at least 0.9, where 1 is the maximum; inactive = score below 0.9.
Read-out: catalase (CAT), CAT (gene 847)
Experiment: LTEA_HepaRG_CAT: Life Technologies and Expression Analysis (LTEA) Assay for catalase (CAT) using HepaRG (AID 2283452);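 as to AC50: TaqMan qRT-PCR signal normalized to ACTB GAPDH and POLR2A housekeeping genes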
Conditions: mRNA level, 48 h; actives raise or lower the signal
Protocol: LTEA_HepaRG is a cell based, multiplexed-readout assay that uses HepaRG, a human liver cell line, with measurements taken at 48 hours after chemical dosing on a 96-well plate.LTEA_HepaRG_CAT is one of 102 assay component(s) measured in the LTEA HepaRG cell culture assay. It is a marker of Oxidative Stress.Data from the assay component LTEA_HepaRG_CAT was analyzed into 1 endpoint. This assay endpoint, LTEA_HepaRG_CAT, was analyzed with bidirectional fitting relative to DMSO as the negative control and baseline of activity. Using a type of inducible reporter, measures of mRNA induction for gain or loss-of-signal activity can be used to understand regulation of transcription factor activity. To generalize the intended target to other relatable targets, this assay endpoint is annotated to the catalase intended target family, where the subfamily is oxidative stress.
A total of 1060 chemcials from the ToxCast library were tested in eight-point concentration-response experiments. Cell culture and cytotoxicity assays were conducted at Thermo Fisher Scientific's Custom Services facility (Madison, WI). A single lot of human HepaRG cells (Thermo Fisher Scientific, Frederick, MD) was used for the cell culture experiments. 96-well format collagen type I coated plates of human HepaRG cells were prepared using established methods. Briefly, cryopreserved HepaRG cells were thawed, plated at a density of approximately 100,000 cells/well in HepaRG Thaw, Plate, and General Purpose media (HPRG770, Thermo Fisher Scientific), and incubated for 48 hours. 0.5% DMSO was selected as vehicle control to balance the requisite need of DMSO in HepaRG cultures to maintain differentiation (for example, baseline metabolism, proportions of hepatocytes vs. cholangiocytes), while enabling further hepatic receptor pathway activation (for example, PXR and CAR) in response to chemical exposure. 48 hours after plating, the culture medium was replaced with HepaRG Serum-Free Incudtion Media. Cells were exposed to each test chemical in duplicate and maintained in CO2 incubators for another 48 hours. Chemical plates were thawed to room temperature and 200x concentrations of treatment groups were prepared. 8-point conentration-reponse curves were made with the highest exposure at 100 uM, followed by half-log dilutions, all in 0.5% DMSO. Each test plate contained variouse controls, induction positive controls (1mM phenobarbital), cytotoxicity positive controls ([…] aflatoxin B1), vehicle controls (0.5% DMSO), and total lysis controls (0.5% DMSO). Cell morphology images were taken using an Essen IncuCyte FLR automated microscope, with six 96-well plates imaged in about 24 minutes. Images were captured and exported and JPEG files. Spent culture media was transfered to black-well plates for the LDH assay, and remaining media was sorted at -80 C for later use. Cells were treated with RLT buffer and frozen until shipped for gene expression analysis. Total RNA was isolated from the cell suspension in 75 uL of Buffer RLT (Qiagen, Germantown, MD 20874) by Quintiles/Expression Analysis (Durham, NC) using a custom isolation procedure. Total RNA from each plate well was transferred to a preamplification plate. Fluidigm's 96.96 Dynamic ArrayTM (Fluidigm, Amsterdam, the Netherlands) technology was used for gene expression analyses by quantitative reverse transcription polymerase chain reaction (qRT-PCR, performed by Quintiles/Expression Analysis, Durham, NC)89. Standard TaqManTM Assays (Applied Biosystems/ThermoFisher Scientific, Foster City, CA) were used to assess the expression of 93 genes selected based on their selectivity and sensitivity to important hepatic receptors known to be modulated by environmental chemicals; importance in human hepatocyte functionality; and hepatotoxicity. […]

Structure (SMILES)	outcome	AC50
OCCOc1ccccc1	inactive	–
O=[N+]([O-])/N=C1\NCCN1Cc1ccc(Cl)nc1	–	39.8 µM (active)
O=[N+]([O-])c1c(Cl)c(Cl)c(Cl)c(Cl)c1Cl	inactive	–
CC(C)(C)C(O)/C(=C\c1ccc(Cl)cc1Cl)n1cncn1 (stereo not given)	–	27.3 µM (active)
COP(=S)(OC)Oc1ccc([N+](=O)[O-])cc1	inactive	–
CCOCN(C(=O)CCl)c1c(C)cccc1CC	–	80 µM (active)
CCN(CC)C(=O)SCc1ccc(Cl)cc1	inactive	–
O=S1OCC2C(CO1)C1(Cl)C(Cl)=C(Cl)C2(Cl)C1(Cl)Cl (stereo not given)	–	52.3 µM (active)
O=S(=O)(O)C(F)(F)C(F)(F)C(F)(F)C(F)(F)C(F)(F)C(F)(F)C(F)(F)C(F)(F)F	inactive	84 µM (active)
Clc1ccccc1-c1nnc(-c2ccccc2Cl)nn1	inactive	–
O=C(Nc1ccccc1)Nc1cnns1	–	50 µM (active)
CNC(=O)Oc1ccccc1OC(C)C	inactive	–
CCCN(CCC)c1c([N+](=O)[O-])cc(C(F)(F)F)cc1[N+](=O)[O-]	inactive	–
O=C(O)COc1ccc(Cl)cc1Cl	inactive	–
C[C@H]1[C@H](c2ccc(Cl)cc2)SC(=O)N1C(=O)NC1CCCCC1	–	66.2 µM (active)
CC[C@H](C)[C@H]1O[C@]2(C=C[C@@H]1C)C[C@@H]1C[C@@H](C/C=C(\C)[C@@H](O[C@H]3C[C@H](OC)[C@@H](O[C@H]4C[C@H](OC)[C@@H](O)[C@H](C)O4)[C@H](C)O3)[C@@H](C)/C=C/C=C3\CO[C@@H]4[C@H](O)C(C)=C[C@@H](C(=O)O1)[C@]34O)O2 (tested in a mixture with another compound)	–	10.5 µM (active)
COP(=O)(OC)OC=C(Cl)Cl	inactive	–
CC(C)OC(=O)Nc1cccc(Cl)c1	inactive	–
CNC(=O)/C=C(\C)OP(=O)(OC)OC	inactive	–

Structure (SMILES)	outcome	AC50
CNC(=O)Oc1cccc(N=CN(C)C)c1	inactive	–
C#CCN1C(=O)COc2cc(F)c(N3C(=O)C4=C(CCCC4)C3=O)cc21	inactive	–
Oc1cc(Cl)ccc1Oc1ccc(Cl)cc1Cl	inactive	90.2 µM (active)
Oc1ccc(Cl)cc1Cc1ccccc1	inactive	–
Cc1[nH]c(=O)n(C(C)(C)C)c(=O)c1Cl	inactive	–
CCc1ccc(C(=O)NN(C(=O)c2cc(C)cc(C)c2)C(C)(C)C)cc1	inactive	–
CN1CSC(=S)N(C)C1	inactive	–
CCC(C)(C)C(=O)OC1=C(c2ccc(Cl)cc2Cl)C(=O)OC12CCCCC2	inactive	–
O=C(O)C(F)(F)C(F)(F)C(F)(F)C(F)(F)C(F)(F)C(F)(F)C(F)(F)F	inactive	23.3 µM (active)
CCCN(CCOc1c(Cl)cc(Cl)cc1Cl)C(=O)n1ccnc1	–	32.1 µM (active)
O=C1c2ccccc2C(=O)N1SC(Cl)(Cl)Cl	inactive	–
CC(C)(C)C(O)C(Oc1ccc(Cl)cc1)n1cncn1 (stereo not given)	inactive	–
N#Cc1c(Cl)c(Cl)c(Cl)c(C#N)c1Cl	–	65.7 µM (active)
CCC(C)(NC(=O)c1cc(Cl)c(C)c(Cl)c1)C(=O)CCl (stereo not given)	–	71 µM (active)
O=C(NC(=O)c1c(F)cccc1F)Nc1ccc(OC(F)(F)C(F)OC(F)(F)F)c(Cl)c1 (stereo not given)	inactive	–
CNC(=O)CSP(=S)(OC)OC	inactive	–
CCOC1Oc2ccc(OS(C)(=O)=O)cc2C1(C)C (stereo not given)	–	74.1 µM (active)
O=C(O)CCCOc1ccc(Cl)cc1Cl	inactive	–

— PubChem BioAssay (EPA / NIEHS)
